A short description of test [1]: rapamycin-like changes in RPL19A-GFP expression – cell-based, S. cerevisiae, multiplex flow cytometry, primary screen (AID 1862; in the data active means percent of DMSO control GFP below about 86%;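 further: lower values mimic rapamycin by blocking the RPL19A rise seen in DMSO cells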). The note with it: S. cerevisiae RPL19A-GFP strain, flow cytometry fluorescence, 3 h; at 10 µM; stronger effect = lower value. For orientation: Flow cytometry measures light scatter and fluorescence of single cells or particles in a stream.
Test [2] in a line: TOR pathway GLN3 branch reporter MEP2-GFP changes – S. cerevisiae, multiplex flow cytometry, primary screen (AID 1867;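 active means GFP response, as percent of the DMSO control, above the screen-wide mean plus 3 SD, about 139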;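 further: median GFP channel fluorescence of barcode-gated MEP2-GFP cells measured by flow cytometry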). As to conditions: S. cerevisiae MEP2-GFP strain, 3 h, at 10 µM, stronger effect = higher value, 100% means same as DMSO wells.
Test [3] in a line: TOR pathway RTG branch CIT2 reporter changes – S. cerevisiae, GFP fusion, multiplex flow cytometry, primary screen (AID 1870).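 Further: barcoded CIT2-GFP strain pooled with four other GFP strains with rapamycin as positive control; median GFP fluorescence per well over plate mean of DMSO wells so 100% = DMSO.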 As to conditions: S. cerevisiae CIT2-GFP expression, 3 h, at 10 µM, stronger effect = higher value.
The nature of test [4]: TOR pathway LAP4-GFP level changes – S. cerevisiae, multiplex flow cytometry, primary screen (AID 1873;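 active means GFP signal, as percent of the solvent control, above the screen mean plus 3 SD, about 149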). As to conditions: S. cerevisiae LAP4-GFP expression, 3 h, at 10 µM, stronger effect = higher value.
Test [5] can be described thus: yeast AGP1-GFP level changes, GLN3 branch – cell-based, multiplex flow cytometry, S. cerevisiae, primary screen (AID 1887;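 active means GFP signal above the screen-wide mean plus 3 SD, that is over about 124.5% of the solvent control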;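 further: AGP1-GFP fusion strain of S. cerevisiae within a five-strain barcoded multiplex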). The note with it: 3 h, at 10 µM, stronger effect = higher value.
Test [6] is described as follows: reduced mouse 2C T cell binding to pMHC/ICAM-1 vesicles – MLPCN validation set, flow cytometry, LFA-1/ICAM-1 modulator project, pilot screen (AID 2523;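 active means response below a set limit, under 55% cells CD8-positive and vesicle-bound, and CD8 cells' 90th-percentile brightness under 279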;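 on vesicle binding response: mean PE anti-B7-1 fluorescence of CD8+ cells relative to row control; 100% = QL9-loaded vesicles with DMSO vehicle in the same plate row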). As to conditions: 2C mouse CD8+ T cells, at 7 µM, stronger effect = lower value; double positive events: measured here: CD8+/vesicle+ event percentage.
Test [7] deals with Integrin beta-1 (Homo sapiens) + Integrin alpha-4 (Homo sapiens) (UniProt P13612+P05556). Description: alpha4beta1 integrin LIBS antibody binding reduction – U937 cells, HUTS-21 mAb, flow cytometry, validation set, VLA-4 allosteric modulator project, pilot screen (AID 2674;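 active means inhibition above 50%, about 3 SD of the validation set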;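 further: antibody binding induced by the VLA-4 ligand LDV present at three times its Kd; 0% = LDV ligand with antibody and no compound and 100% = antibody without LDV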). As to conditions: HUTS-21 LIBS mAb binding, at 6.7 µM, stronger effect = higher value, binding induced by LDV ligand.

Test [8] addresses Beta-adrenergic receptor kinase 1 (Homo sapiens) (UniProt P25098). Description: GRK2 binders displacing RNA aptamer, biochemical, validation, human GRK2, bead flow cytometry (AID 488806;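 active means aptamer binding inhibition above 30%, about 3 SD of noise from non-fluorescent compounds; inactive means inhibition at or below 30%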). The note with it: bead-bound GRK2, FAM-aptamer displacement, at 10 µM, stronger effect = higher value.
Test [9] has as its target Beta-2 adrenergic receptor (Homo sapiens) (UniProt P07550). Briefly: agonist-induced loss of surface beta2AR – cell-based, FAP fluorogen, flow cytometry, validation set, pilot screen (AID 504459;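 active means percent response above 42, roughly 3 SD of non-fluorescent test compounds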;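 further: agonist-driven loss of surface beta2AR via internalization measured by FAP dye flow cytometry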). The note with it: Am2.2-beta2AR cells, at 10 µM, stronger effect = higher value.
Test [10] has as its target AP-2 complex subunit beta (Homo sapiens) (UniProt P63010). Description: beta-arrestin/AP2 interaction blockers – biochemical, validation set, GST-AP2 beads, flow cytometry, pilot screen (AID 504541;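 active means inhibition above 54%, about 3 SD of non-fluorescent compounds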;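 further: AP2 carries R879A mutation and is captured from E. coli lysate; bead-bound FITC arrestin peptide fluorescence measuring arrestin peptide binding to AP2; 0% = DMSO wells and 100% = excess unlabeled arrestin peptide control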). As to conditions: FITC arrestin peptide, at 10 µM, stronger effect = higher value, AP2 beta2 appendage fragment, R879A mutant.
Test [11] is described as follows: cytosolic pH regulators acting via V-ATPase – S. cerevisiae, pHLuorin, HTS validation (AID 504600; in the data active means response above about 15%;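 further: plate controls were DMSO for no effect and reference compound for full effect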). The note with it: V-ATPase proton transport, at 10 µM, stronger effect = higher value.
In test [12] the test system is anti-desmoglein-3 scFv antibody binding to human DSG3. Description: blockers of pathogenic pemphigus antibody–desmoglein-3 binding – biochemical, validation compound set, bead-based, flow cytometry, pilot screen (AID 588368;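 active means binding below the plate cutoff, the plate median minus 3 SD, with a reading above zero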;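 further: signal is the median channel fluorescence of bead-bound GFP antibody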). The note with it: Protein G beads, DSG3-Fc, scFv-GFP binding, at 10 µM, stronger effect = lower value.
The nature of test [13]: Nile Red efflux blockade in pump-expressing yeast – validation compound set, multiplex, phenotypic, pilot screen (AID 588506;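 active means efflux inhibition above 0.42, the validation set average plus 4 SD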;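 further: Nile Red retained in cells so higher fluorescence means more efflux inhibition; 0 = negative control wells and 1 = enniatin B 25 µM full block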). The note with it: S. cerevisiae pump-expressing triplex, Nile Red efflux flow cytometry; at 10 µM; stronger effect = higher value; the pumps come from Candida albicans.
For test [14], the target named is ATP-binding cassette sub-family B member 6 (Homo sapiens) (UniProt Q9NP58). Briefly: blockers of ABCB6-driven porphyrin uptake – K562-ABCB6 cells, flow cytometry, validation set, pilot screen (AID 588550;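 active means inhibition above the screen-wide mean plus 3 SD, about 51%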;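 further: 0% = DMSO wells and 100% = benzethonium chloride 70 µM positive control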). As to conditions: K562-ABCB6 porphyrin accumulation, 1 h, at 10 µM, stronger effect = higher value.
Test [15] in a line: AML differentiation inducers, ER-HoxA9 marrow cells – cell-based, GFP/MAC1 double positive, flow cytometry, validation set, primary screen (AID 588685;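 active means differentiation response of at least 50%, scaled between solvent and reference control, from cells with both markers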;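 further: compound exposure lasts four days before antibody staining and flow analysis; 0% = DMSO wells and 100% = 5 µM fulvestrant positive control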). The note with it: stronger effect = higher value, normalized: vehicle 0, fulvestrant 100.
Test [16] is described as follows: calorie-restriction mimetic ROS inhibitors, yeast – validation compound set, pilot screen (AID 2706;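 active means superoxide response below 65% of plate, a cut near 3 SD across the whole screen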;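 further: yeast exposed to compound for one week at 30 degrees C before staining; 100% = mean of all compound wells on the same plate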). The note with it: S. cerevisiae aging, superoxide DHE fluorescence; at 10 µM, stronger effect = lower value.

Records with an inconclusive call do not appear. The source made the active and inactive calls.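 How the source made its calls, unless noted: active means percent response above a set limit, the screen-wide mean plus 3 SD (cut at about 130% in these data); inactive means the rest.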

Chain of AP-2 complex subunit beta (Homo sapiens) (P63010 whole entry, looked up, the tested form may be a part, one chain of several): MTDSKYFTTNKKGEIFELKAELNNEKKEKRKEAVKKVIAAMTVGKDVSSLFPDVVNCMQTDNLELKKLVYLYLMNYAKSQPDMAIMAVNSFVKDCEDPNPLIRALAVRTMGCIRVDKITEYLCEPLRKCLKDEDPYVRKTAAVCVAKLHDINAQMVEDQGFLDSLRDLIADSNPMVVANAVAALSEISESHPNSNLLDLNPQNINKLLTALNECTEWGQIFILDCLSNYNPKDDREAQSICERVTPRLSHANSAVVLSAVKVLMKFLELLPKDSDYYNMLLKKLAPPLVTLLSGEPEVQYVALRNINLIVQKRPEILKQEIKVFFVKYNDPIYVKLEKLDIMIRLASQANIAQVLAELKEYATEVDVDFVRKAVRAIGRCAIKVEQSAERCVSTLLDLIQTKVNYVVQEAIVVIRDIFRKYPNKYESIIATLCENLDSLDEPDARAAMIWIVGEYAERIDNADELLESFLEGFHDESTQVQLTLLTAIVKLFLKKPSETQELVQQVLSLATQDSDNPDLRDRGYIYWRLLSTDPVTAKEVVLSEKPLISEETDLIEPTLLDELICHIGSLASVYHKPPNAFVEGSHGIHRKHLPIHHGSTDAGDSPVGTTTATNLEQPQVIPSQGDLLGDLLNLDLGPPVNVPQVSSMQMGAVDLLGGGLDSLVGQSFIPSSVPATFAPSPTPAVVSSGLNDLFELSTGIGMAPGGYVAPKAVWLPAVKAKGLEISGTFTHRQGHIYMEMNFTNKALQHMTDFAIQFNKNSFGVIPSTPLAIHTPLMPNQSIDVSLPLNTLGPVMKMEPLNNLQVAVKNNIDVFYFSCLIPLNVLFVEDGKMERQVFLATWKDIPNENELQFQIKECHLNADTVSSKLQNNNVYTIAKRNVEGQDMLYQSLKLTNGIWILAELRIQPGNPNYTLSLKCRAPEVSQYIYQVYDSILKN
Chain of ATP-binding cassette sub-family B member 6 (Homo sapiens) (Q9NP58 whole entry, looked up): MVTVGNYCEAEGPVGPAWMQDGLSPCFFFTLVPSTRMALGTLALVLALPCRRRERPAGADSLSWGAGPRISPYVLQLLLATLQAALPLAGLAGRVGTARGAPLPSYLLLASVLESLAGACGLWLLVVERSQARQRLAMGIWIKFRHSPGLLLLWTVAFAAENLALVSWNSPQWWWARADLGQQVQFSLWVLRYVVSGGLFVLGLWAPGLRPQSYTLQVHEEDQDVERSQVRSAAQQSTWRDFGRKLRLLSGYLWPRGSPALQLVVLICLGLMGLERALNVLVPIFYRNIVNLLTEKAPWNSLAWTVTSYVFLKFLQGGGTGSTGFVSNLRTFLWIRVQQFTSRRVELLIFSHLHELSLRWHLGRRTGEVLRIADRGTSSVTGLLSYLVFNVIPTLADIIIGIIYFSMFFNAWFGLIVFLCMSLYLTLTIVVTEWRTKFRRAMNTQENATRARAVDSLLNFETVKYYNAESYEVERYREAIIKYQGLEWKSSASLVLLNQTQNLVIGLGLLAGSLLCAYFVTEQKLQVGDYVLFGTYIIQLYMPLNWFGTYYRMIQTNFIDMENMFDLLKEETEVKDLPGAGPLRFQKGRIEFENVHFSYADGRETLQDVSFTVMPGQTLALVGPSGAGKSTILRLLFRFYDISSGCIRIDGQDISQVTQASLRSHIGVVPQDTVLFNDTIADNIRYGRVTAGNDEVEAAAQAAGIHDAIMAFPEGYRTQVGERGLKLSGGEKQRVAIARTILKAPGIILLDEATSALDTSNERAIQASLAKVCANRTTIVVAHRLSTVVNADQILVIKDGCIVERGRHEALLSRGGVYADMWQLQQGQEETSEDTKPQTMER
Chain of Integrin beta-1 (Homo sapiens) + Integrin alpha-4 (Homo sapiens) (P05556 whole entry, looked up): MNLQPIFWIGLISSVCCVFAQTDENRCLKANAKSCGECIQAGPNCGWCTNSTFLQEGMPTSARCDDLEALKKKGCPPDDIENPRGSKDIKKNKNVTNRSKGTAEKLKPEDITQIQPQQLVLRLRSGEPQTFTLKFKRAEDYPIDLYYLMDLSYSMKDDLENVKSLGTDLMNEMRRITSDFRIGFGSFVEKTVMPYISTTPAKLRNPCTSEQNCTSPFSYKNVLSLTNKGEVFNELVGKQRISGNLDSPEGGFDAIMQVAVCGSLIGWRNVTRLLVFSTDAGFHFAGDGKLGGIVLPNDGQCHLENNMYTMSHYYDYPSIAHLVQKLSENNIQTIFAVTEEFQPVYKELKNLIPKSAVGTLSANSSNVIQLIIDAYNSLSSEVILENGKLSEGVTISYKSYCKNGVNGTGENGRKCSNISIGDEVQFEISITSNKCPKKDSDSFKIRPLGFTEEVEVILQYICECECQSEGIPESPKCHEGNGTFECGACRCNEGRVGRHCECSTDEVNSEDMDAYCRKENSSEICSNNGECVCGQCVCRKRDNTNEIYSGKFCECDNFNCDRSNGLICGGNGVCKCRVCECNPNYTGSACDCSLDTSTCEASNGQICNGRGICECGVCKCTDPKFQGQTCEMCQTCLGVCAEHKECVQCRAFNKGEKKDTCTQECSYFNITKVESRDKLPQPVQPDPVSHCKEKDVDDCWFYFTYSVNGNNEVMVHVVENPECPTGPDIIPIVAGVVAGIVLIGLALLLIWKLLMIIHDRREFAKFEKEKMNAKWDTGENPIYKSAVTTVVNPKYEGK
Chain of Integrin beta-1 (Homo sapiens) + Integrin alpha-4 (Homo sapiens) (P13612 whole entry, looked up): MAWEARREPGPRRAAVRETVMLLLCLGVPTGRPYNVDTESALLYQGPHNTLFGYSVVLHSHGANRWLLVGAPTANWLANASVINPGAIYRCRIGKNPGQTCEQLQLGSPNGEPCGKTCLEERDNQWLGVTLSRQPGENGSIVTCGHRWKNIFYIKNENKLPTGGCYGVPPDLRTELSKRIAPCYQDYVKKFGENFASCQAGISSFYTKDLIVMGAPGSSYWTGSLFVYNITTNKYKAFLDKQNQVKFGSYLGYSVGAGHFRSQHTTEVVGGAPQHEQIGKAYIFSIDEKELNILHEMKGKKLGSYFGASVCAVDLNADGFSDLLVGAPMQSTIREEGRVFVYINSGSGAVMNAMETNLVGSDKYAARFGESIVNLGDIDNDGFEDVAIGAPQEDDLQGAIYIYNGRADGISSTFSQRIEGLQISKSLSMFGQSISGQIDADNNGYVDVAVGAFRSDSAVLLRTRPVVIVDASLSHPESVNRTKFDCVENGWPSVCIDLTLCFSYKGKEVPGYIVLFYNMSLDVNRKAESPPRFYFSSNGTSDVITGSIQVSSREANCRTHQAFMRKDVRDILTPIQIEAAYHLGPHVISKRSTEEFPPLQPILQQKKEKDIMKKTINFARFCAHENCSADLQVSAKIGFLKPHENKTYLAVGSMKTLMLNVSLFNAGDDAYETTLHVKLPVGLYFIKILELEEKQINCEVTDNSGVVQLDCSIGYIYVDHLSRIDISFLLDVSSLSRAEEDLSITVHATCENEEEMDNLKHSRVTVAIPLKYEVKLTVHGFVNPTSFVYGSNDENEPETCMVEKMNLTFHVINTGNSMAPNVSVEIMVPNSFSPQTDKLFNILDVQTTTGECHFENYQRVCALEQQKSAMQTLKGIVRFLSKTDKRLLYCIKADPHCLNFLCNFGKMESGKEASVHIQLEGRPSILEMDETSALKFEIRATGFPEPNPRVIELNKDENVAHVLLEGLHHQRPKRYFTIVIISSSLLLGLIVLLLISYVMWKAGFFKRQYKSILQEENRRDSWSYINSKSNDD
Chain of Beta-adrenergic receptor kinase 1 (Homo sapiens) (P25098 whole entry, looked up): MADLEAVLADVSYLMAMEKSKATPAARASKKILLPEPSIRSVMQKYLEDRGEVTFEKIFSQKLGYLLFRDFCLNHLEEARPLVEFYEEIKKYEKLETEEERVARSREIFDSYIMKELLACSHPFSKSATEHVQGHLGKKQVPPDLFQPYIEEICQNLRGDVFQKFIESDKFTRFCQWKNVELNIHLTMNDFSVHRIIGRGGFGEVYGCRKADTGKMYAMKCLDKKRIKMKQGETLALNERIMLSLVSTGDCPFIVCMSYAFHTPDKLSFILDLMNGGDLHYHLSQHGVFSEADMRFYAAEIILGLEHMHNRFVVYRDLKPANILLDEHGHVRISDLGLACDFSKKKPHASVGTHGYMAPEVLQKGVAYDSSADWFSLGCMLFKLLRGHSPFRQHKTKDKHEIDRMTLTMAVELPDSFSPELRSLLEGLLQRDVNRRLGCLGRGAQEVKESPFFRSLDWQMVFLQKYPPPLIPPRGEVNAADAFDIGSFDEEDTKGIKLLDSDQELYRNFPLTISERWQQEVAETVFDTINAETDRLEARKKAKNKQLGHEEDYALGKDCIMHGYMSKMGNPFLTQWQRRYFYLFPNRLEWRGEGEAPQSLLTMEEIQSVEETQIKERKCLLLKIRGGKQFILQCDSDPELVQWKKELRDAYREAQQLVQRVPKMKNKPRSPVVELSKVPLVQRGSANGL
Chain of Beta-2 adrenergic receptor (Homo sapiens) (P07550 whole entry, looked up): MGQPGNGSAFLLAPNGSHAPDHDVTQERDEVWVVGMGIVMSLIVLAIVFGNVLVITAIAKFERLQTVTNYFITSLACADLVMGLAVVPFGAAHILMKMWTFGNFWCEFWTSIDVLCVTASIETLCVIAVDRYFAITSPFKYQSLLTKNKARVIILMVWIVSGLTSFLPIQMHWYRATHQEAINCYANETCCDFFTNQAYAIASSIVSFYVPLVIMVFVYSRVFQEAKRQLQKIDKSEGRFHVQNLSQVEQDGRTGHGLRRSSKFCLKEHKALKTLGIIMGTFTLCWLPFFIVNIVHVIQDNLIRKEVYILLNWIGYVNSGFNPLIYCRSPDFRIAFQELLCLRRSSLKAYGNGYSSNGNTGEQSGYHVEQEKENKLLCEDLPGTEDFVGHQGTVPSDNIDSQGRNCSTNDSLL

In general, inhibition refers to the relative decrease from the control value, in per cent. As for `CNCCCC12CCC(c3ccccc31)c1ccccc12`, in [1], the percent of DMSO control GFP was 101% (inactive). Besides, the GFP response vs DMSO in test [2] was 107% (inactive); in test [4], 95.3% (inactive). Besides, the percent response of DMSO control in [3] is 90.8% (inactive). Moreover, in [5], the GFP response, % of DMSO was 96.7% (inactive). The molecule also gave a double positive events in test [6] of 66.4%. In addition, the vesicle binding response in test [6] is 234% (inactive). Moreover, the inhibition in test [7] was 11% (inactive); in test [10] it was 3.24% (inactive); in test [14] it was -7% (inactive). Moreover, the aptamer binding inhibition in test [8] was -11% (inactive). The response is 28.2% (inactive) in test [9] and 2% (inactive) in test [11]. In [12], the binding (% of control) was 103% (inactive). Moreover, in test [13], the efflux inhibition (fraction of control) was 0.33 (inactive). Also, the differentiation response in test [15] was 18.8% (inactive).

Regarding `CC(C)NCC(O)COc1ccc(CCOCC2CC2)cc1` (stereo not drawn), the percent of DMSO control GFP in [1] was 103% (inactive). For the same molecule, the GFP response vs DMSO in test [2] was 102% (inactive); in [4], 111% (inactive). In addition, the percent response of DMSO control in [3] is 109% (inactive). In test [5], the GFP response, % of DMSO is 108% (inactive). In [6], this molecule yielded a double positive events of 63.7%. In addition, the vesicle binding response in test [6] was 215% (inactive). The inhibition in [7] was -10.5% (inactive); in [10], -20.5% (inactive); in [14], -3% (inactive). Also, in [16], the superoxide response (% of plate) was 93.3% (inactive). In addition, the aptamer binding inhibition in test [8] is -6% (inactive). The response in test [11] is 9.7% (inactive). For the same molecule, the binding (% of control) in test [12] was 103% (inactive). Moreover, the efflux inhibition (fraction of control) in [13] was 0.03 (inactive). Also, in test [15], the differentiation response was 7.13% (inactive).

Regarding `C=C(C)COc1ccc(-c2n[nH]c(C)c2-c2ccc(OC)cc2)c(O)c1`, the percent of DMSO control GFP in [1] is 105% (inactive). For the same molecule, the results for the GFP response vs DMSO in test [2] and in [4] were 111% (inactive) and 112% (inactive), respectively. Besides, in test [3], the percent response of DMSO control is 95.9% (inactive). The GFP response, % of DMSO in test [5] was 87.7% (inactive). The molecule further showed a double positive events in [6] of 58.9%. Moreover, the vesicle binding response in [6] was 175% (inactive). The figures for the inhibition in test [7] and in test [14] were -9.57% (inactive) and 10% (inactive), respectively. For the same molecule, the superoxide response (% of plate) in test [16] is 101% (inactive). In addition, the aptamer binding inhibition in [8] was -3% (inactive). In test [11], the response was -1.12% (inactive). The binding (% of control) in [12] was 107% (inactive). Also, the efflux inhibition (fraction of control) in test [13] is 0.75 (active). Also, in test [15], the differentiation response was -9.89% (inactive).

Consider `C#CCN1C(=O)C(O)(CC(=O)c2ccc(OC)c(OC)c2)c2ccccc21` (stereo not drawn), for which the percent of DMSO control GFP in [1] is 102% (inactive). Further, the GFP response vs DMSO in [2] was 103% (inactive); in test [4], 98% (inactive). The percent response of DMSO control in test [3] was 93.1% (inactive). Besides, the GFP response, % of DMSO in test [5] was 97.6% (inactive). Besides, in [6], the double positive events is 64.1%. Moreover, the vesicle binding response in [6] is 315% (inactive). In addition, the inhibition in test [7] is 11% (inactive); in test [10], -2.48% (inactive); in [14] it was -4% (inactive). Further, the aptamer binding inhibition in test [8] is 1% (inactive). Moreover, the response in test [9] is -2.19% (inactive); in test [11] it was -1.43% (inactive). For the same molecule, the binding (% of control) in test [12] was 104% (inactive). Besides, the efflux inhibition (fraction of control) in [13] is 0.11 (inactive). Besides, the differentiation response in [15] is 12.9% (inactive).

For the molecule `CCCC(=O)Nc1ccc(OCC(O)CNC(C)C)c(C(C)=O)c1` (stereo not drawn), the percent of DMSO control GFP in test [1] was 99% (inactive). The GFP response vs DMSO in test [2] was 101% (inactive); in test [4], 106% (inactive). For the same molecule, the percent response of DMSO control in test [3] was 100% (inactive). The GFP response, % of DMSO in test [5] is 99.2% (inactive). In addition, the double positive events in test [6] was determined as 59.8%. In addition, in [6], the vesicle binding response was 2400% (inactive). The results for the inhibition in test [7] and in test [14] were -24.6% (inactive) and -3% (inactive), respectively. Further, the superoxide response (% of plate) in test [16] is 106% (inactive). Further, the aptamer binding inhibition in test [8] is -5% (inactive). Also, the response in test [11] was -0.74% (inactive). Moreover, in test [12], the binding (% of control) was 200% (inactive). In addition, in [13], the efflux inhibition (fraction of control) was -0.57 (inactive). Also, the differentiation response in test [15] is 11.1% (inactive).
